Counter-ions that a name gives are not always drawn.
Assays:
[1] = tested on: S. cerevisiae SK1 pCDA2-eGFP (USY613), sporulating; experiment: CDA2-GFP sporulation assay sensitivity score (z-score vs DMSO controls); higher = stronger inhibition of sporulation, active = hit call of the paper;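 further: active if sensitivity score above 5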
[2] = tested on: S. cerevisiae NKY1551 his4x/his4B, sporulating; experiment: HIS4 meiotic recombination assay sensitivity score (z-score vs DMSO controls); higher = stronger inhibition of sporulation/recombination, active = hit call of the paper;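 further: active if sensitivity score above 5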
[3] = tested on: S. cerevisiae AD1-9 (efflux-pump deficient), vegetative growth in YPD; experiment: growth sensitivity score (doubling time z-score vs DMSO controls); higher = slower growth, strongly negative scores also mark growth inhibition (complete suppression), active = hit call of the paper
In short: (§1)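 Optical density of Saccharomyces cerevisiae cultures in microtiter plates was followed every 15 min for 24 hours after seeding at an OD600 of 0.065. Eight solvent-only wells were run per experiment. Growth sensitivity scores were found by subtracting the solvent-only mean from the compound mean and dividing by the solvent-only standard deviation.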

[4] = tested on: S. cerevisiae BY4741 (wild-type), vegetative growth in YPD; experiment: as above
In short: as §1

Compound | CDA2-GFP sporulation assay sensitivity score [1] | HIS4 meiotic recombination assay sensitivity score [2] | growth sensitivity score [3] | growth sensitivity score [4]
Cc1ccc(O)c([C@H](CCN(C(C)C)C(C)C)c2ccccc2)c1 [Tolterodine tartrate] (stock concentration (mM, diluted 1:100): 6.9) | 1.84 (inactive) | 4.21 (inactive) | 2.36 (active) | 0.36 (inactive)
CCC1=C(C)CN(C(=O)NCCc2ccc(S(=O)(=O)NC(=O)N[C@H]3CC[C@H](C)CC3)cc2)C1=O [Glimepiride] (stock concentration (mM, diluted 1:100): 7.7) | 0.5 (inactive) | 1.27 (inactive) | 1.1 (inactive) | -0.03 (inactive)
Cc1c(OCC(F)(F)F)ccnc1C[S+]([O-])c1nc2ccccc2[nH]1 (centres undefined) [Lansoprazole] (stock concentration (mM, diluted 1:100): 10.1) | 14.2 (inactive) | 1.42 (inactive) | 2.67 (active) | 1.37 (inactive)
Cc1nc(=O)c2cc(CN(C)c3ccc(C(=O)N[C@@H](CCC(=O)O)C(=O)O)s3)ccc2[nH]1 [Raltitrexed] (stock concentration (mM, diluted 1:100): 10) | -2.11 (inactive) | -0.01 (inactive) | -3.39 | -0.14 (inactive)
CN(C)CCOC(c1ccccc1)c1ccccc1 [Diphenhydramine hydrochloride] (stock concentration (mM, diluted 1:100): 10) | 2.11 (inactive) | 8.82 (active) | 3.46 (active) | 0.81 (inactive)
C[C@H]1COc2c(C3(N)CC3)c(F)cc3c(=O)c(C(=O)O)cn1c23 [Pazufloxacin] (stock concentration (mM, diluted 1:100): 10) | 0.17 (inactive) | -0.93 (inactive) | 0.07 (inactive) | -1.05 (inactive)
COc1ccc(C2CNC(=O)C2)cc1OC1CCCC1 (centres undefined) [Rolipram] (stock concentration (mM, diluted 1:100): 10) | -2.81 (inactive) | -0.47 (inactive) | -1.05 (inactive) | -0.71 (inactive)
Cc1cccc(C)c1NC(=O)C1CCCCN1C (centres undefined) [Mepivacaine hydrochloride] (stock concentration (mM, diluted 1:100): 10) | 1.82 (inactive) | 0.1 (inactive) | -3.28 | -0.29 (inactive)
CC(=O)Nc1ccc(CC(=O)O)cc1 [Actarit] (stock concentration (mM, diluted 1:100): 10) | 0.84 (inactive) | 0.62 (inactive) | 0.98 (inactive) | -2 (inactive)
CCCN1CCCC[C@H]1C(=O)Nc1c(C)cccc1C [Ropivacaine hydrochloride] (stock concentration (mM, diluted 1:100): 7.7) | 3.5 (inactive) | 2.62 (inactive) | -2 (inactive) | -0.74 (inactive)
Cc1ccsc1C(=CCCN1CCC[C@@H](C(=O)O)C1)c1sccc1C [Tiagabine hydrochloride] (stock concentration (mM, diluted 1:100): 9.1) | 2.44 (inactive) | 5.07 (active) | 0.07 (inactive) | 0.29 (inactive)
CC1(C)O[C@@H]2[C@@H](CO[C@@]3(COS(N)(=O)=O)OC(C)(C)O[C@@H]23)O1 [Topiramate] (stock concentration (mM, diluted 1:100): 10) | -1.32 (inactive) | 0.22 (inactive) | -0.81 (inactive) | -1.18 (inactive)
O=C1CN2Cc3c(ccc(Cl)c3Cl)N=C2N1 [Anagrelide hydrochloride] (stock concentration (mM, diluted 1:100): 8.8) | 3.77 (inactive) | -0.8 (inactive) | -1.22 (inactive) | -2.21
CN1C(C(=O)Nc2ccccn2)=C(O)c2ccccc2S1(=O)=O [Piroxicam] (stock concentration (mM, diluted 1:100): 10) | -3.86 (inactive) | 0.11 (inactive) | 0.98 (inactive) | 0.09 (inactive)
CN1CCCCC1CCN1c2ccccc2Sc2ccc([S+](C)[O-])cc21 (centres undefined) [Mesoridazine] (stock concentration (mM, diluted 1:100): 10) | -0.29 (inactive) | -1.59 (inactive) | 278 (active) | 66 (active)
O=c1cnn([C@@H]2O[C@H](CO)[C@@H](O)[C@H]2O)c(=O)[nH]1 [6-Azauridine] (stock concentration (mM, diluted 1:100): 10) | 0.6 (inactive) | -1.27 (inactive) | 0.13 (inactive) | 0.64 (inactive)

— the supplement of paper PMC3414501
